Several values for one entry are separate records, joined by “and”; a condition that tells them apart may be missing. Equal entries are not always repeated. Screen size: about 340,000 compounds; about 1,800 (0.53%) were called active.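 How the source made its calls: active means activation over 3 SD above normal in the single-dose calcium agonist read (cut at about 30% in these data); inactive means the rest.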 For the sample, actives were picked, then their nearest neighbours and some compounds at random.

Sequence of D(2) dopamine receptor (Homo sapiens) (P14416 whole entry, looked up): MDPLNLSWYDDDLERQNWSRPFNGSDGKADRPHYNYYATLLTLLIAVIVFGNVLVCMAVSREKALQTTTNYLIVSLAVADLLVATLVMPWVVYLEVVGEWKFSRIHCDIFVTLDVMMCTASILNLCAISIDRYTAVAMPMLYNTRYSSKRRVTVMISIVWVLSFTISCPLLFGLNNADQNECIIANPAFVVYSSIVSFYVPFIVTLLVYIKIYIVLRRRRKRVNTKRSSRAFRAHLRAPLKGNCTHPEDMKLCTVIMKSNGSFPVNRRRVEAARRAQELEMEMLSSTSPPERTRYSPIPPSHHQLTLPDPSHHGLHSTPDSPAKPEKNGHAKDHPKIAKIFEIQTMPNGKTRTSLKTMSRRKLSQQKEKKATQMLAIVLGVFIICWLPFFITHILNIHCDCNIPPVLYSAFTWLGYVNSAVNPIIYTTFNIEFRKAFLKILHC

The experiment has as its target D(2) dopamine receptor (Homo sapiens) (UniProt P14416). Briefly: HTS Assay for Allosteric Agonists of the Human D2 Dopamine Receptor: Primary Screen for Agonists. Further: 0% is about no effect. The following applies: HEK293 T-REx D2 cells, calcium flux agonist mode; at 2 µM; active compounds read high. In outline:
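Calcium-flux readout, 1 cycle/sec over 180 s following compound pin transfer, in inducible HEK293 Trex D2 cells (force-coupled); dopamine controls included. Positive calcium responses during this window marked compounds as potential agonists.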
Take `O=C(CSc1n[nH]c(=O)n1-c1ccccc1)Nc1ccccc1C(F)(F)F`: the activation was 0.222% (inactive). The same measure for `COc1cc(C(=O)NCC(c2ccc(Cl)cc2)N2CCOCC2)cc(OC)c1OC` (centres undefined): -0.027% (inactive); for `CCOc1ccc(CNC(=O)c2ccc(CS(=O)c3ccccc3)o2)cc1` (centres undefined): -0.363% (inactive); for `COc1ccc(N2CCN(S(=O)(=O)c3ccc(-c4coc(C)n4)cc3)CC2)cc1`: -0.462% (inactive). `CCOC(=O)c1c(C)[nH]c(CCC(=O)Nc2ccc(OC)c(OC)c2)c1C`: the activation is -0.832% (inactive). The same measure for `COC(=O)c1ccc(Cn2c(SCC(=O)N(C)c3ccccc3)nc3ccccc32)cc1`: 0.816% (inactive); for `CCc1ccc2oc(-c3ccc(N)cc3)nc2c1`: 0.79% (inactive); for `OC(COc1ccc2c(c1)CCC2)CN1CCN(c2cccc(Cl)c2)CC1` (centres undefined): 55.1% (active).

For `Cc1cc(C)cc(NC(=O)CSc2oc(-c3ccccc3)nc2S(=O)(=O)c2ccc(Cl)cc2)c1`, the activation was -0.364% (inactive). The same measure for `O=C(O)/C=C/c1ccc(S(=O)(=O)N2CCCCCC2)cc1`: 19.8% (inactive); for `CCc1nnc(SCc2c(F)cccc2Cl)c2cc3sccc3n12`: 0.47% (inactive); for `COc1ccc(-c2cn3nc(N4CCCC(C(=O)NCCCOC(C)C)C4)sc3n2)cc1` (centres undefined): -0.281% (inactive). The figure for `Cc1cccc(-c2nnc(SCC(=O)N3CCCc4ccccc43)o2)c1` is -1.45% (inactive). Take `CCOc1ccc(CNC(=O)c2cccc(Nc3nc4ccccc4n4nnnc34)c2)cc1OC`: the activation is 0.495% (inactive). The same measure for `c1ccc(-c2cnc(CN3CCN(c4ccccc4)CC3)o2)cc1`: 40% (active). The same measure for `Cc1ccc(-c2cn3c(n2)sc2cc(C(=O)NCCCc4ccccc4)ccc23)cc1`: 1.23% (inactive); for `COc1ccccc1CNc1ccc(-c2nc(-c3ccccc3C)no2)cc1[N+](=O)[O-]`: 2.39% (inactive); for `CCN(CC)c1ccc(NC(=O)CN2CCN(c3ccccn3)CC2)cc1`: 26.5% (inactive).

For `O=C(CN1CCN(c2cccc(Cl)c2)CC1)Nc1ccc(S(=O)(=O)N2CCOCC2)cc1`, the activation is 56.5% (active). The figure for `Cc1ccccc1C(=O)Nc1cc(C)c(O)c(-c2nc3ccccc3o2)c1` is -0.387% (inactive).

`Cc1ccc(C)c(N2CCN(Cc3nnc(-c4ccccc4)o3)CC2)c1`: the activation was 0.463% (inactive).

Consider `O=C(Nc1cc(-c2nc3ccccc3o2)ccc1Cl)c1cc([N+](=O)[O-])ccc1N1CCOCC1`, for which the activation is -0.175% (inactive).

For the molecule `O=C(/C=C(O)/C=C/c1ccc(O)cc1)/C=C/c1ccc(O)cc1`, the activation is 57.4% (active).

As to `CCN(C(=O)Cn1c(=O)nc(-c2ccccc2)c2cc(Cl)ccc21)c1cccc(C)c1`, the activation is 6.7% (inactive).

With `CCn1c(=O)cc(OCC(=O)NCCCN2CCN(c3cccc(Cl)c3)CC2)c2ccccc21`, the activation was 72.9% (active). The same measure for `CC(C)OC(=O)C(C#N)c1nc2ccccc2nc1N1CCN(Cc2ccccc2)CC1` (centres undefined): 0.138% (inactive); for `O=c1cc(CN2CCN(c3cccc(Cl)c3)CC2)c2cc3c(cc2o1)CCCC3`: -0.276% (inactive). The same measure for `Cn1c(C(=O)NCCc2ccsc2)cc2c(=O)n(C)c3ccccc3c21`: 0.0188% (inactive); for `CN1C(=O)c2[nH]nc(-c3ccc(F)cc3)c2C1c1ccccn1` (centres undefined): 1.23% (inactive).

Turning to `COc1cccc(NC(=O)c2ccc3nc(CCc4ccccc4)oc3c2)c1`, the activation is 0.0569% (inactive). The same measure for `COc1ccc(-c2nn(CC(=O)Nc3ccccc3F)c3c2cnc2ccc(F)cc23)cc1`: 0.341% (inactive); for `CCc1ccc(NC(=O)C(C)OC(=O)/C=C/c2cccc([N+](=O)[O-])c2)cc1` (centres undefined): -0.67% (inactive). The same measure for `O=C(Nc1ccccc1C(=O)N1CCCCC1)c1ccco1`: -0.0145% (inactive); for `Nc1c(C(=O)c2cccs2)sc2nsc(SCCN3CCCCC3)c12`: 52.2% (active); for `CCc1ccccc1NC(=O)c1ccc(F)c(S(=O)(=O)NC2CCCCCC2)c1`: 0.52% (inactive).

`O=C(NCCc1c[nH]c2ccccc12)C1CCN(Cc2ccc(Br)cc2)CC1`: the activation is -0.253% (inactive).

Consider `Cc1ccc(OCC(O)CN2CCN(CC(O)COc3ccc(C)cc3Cl)CC2)c(Cl)c1` (centres undefined), for which the activation is 0.53% (inactive). The same measure for `CCCCCC(=O)NC(=S)NNC(=O)c1ccc([N+](=O)[O-])cc1`: 2.53% (inactive); for `OC(COCc1ccco1)CN1CCN(c2ccccc2)CC1` (centres undefined): 85.6% (active); for `O=C1Nc2ccccc2/C1=C/c1ccnc2ccccc12`: 1.57% (inactive). Take `Cc1cc(C)n2nc(C(=O)Oc3ccc4c(c3)OCO4)nc2n1`: the activation was -0.808% (inactive).

Consider `Cn1c(=O)c2sccc2n2c(CCC(=O)NCc3ccccc3Cl)nnc12`, for which the activation was -0.258% (inactive).

For the molecule `CC1(c2ccc(Cl)cc2)NC(=O)N(CC(=O)c2ccc3c(c2)OCO3)C1=O` (centres undefined), the activation was 6.26% (inactive). In the case of `O=C(NC1CC(=O)N(c2ccc(F)cc2)C1)C1CCCCC1` (centres undefined), the activation is 1.31% (inactive). The same measure for `COc1ccc(-c2cc(C(=O)N3CCN(Cc4ccc5c(c4)OCO5)CC3)on2)cc1OC`: -0.524% (inactive). As to `CC(C)OC(=O)C(C#N)c1nc2ccccc2nc1N1CCN(Cc2ccc3c(c2)OCO3)CC1` (centres undefined), the activation is 48.3% (active). The figure for `O=C(c1ccco1)N1CCN(C(=S)Nc2cc(F)cc(F)c2)CC1` is 0.216% (inactive); for `CCN(CC)c1ccc(NC(=O)Cn2nc3c(cc2=O)CCCC3)c(C)c1` it is -1.68% (inactive). The same measure for `CCN1CCN(c2ncnc3c2cnn3-c2ccc(C)c(C)c2)CC1`: 0.887% (inactive). The figure for `COc1ccc(OCCCn2cccc2/C=C2/C(=N)N3OC(C)=CC3=NC2=O)cc1` is -1.02% (inactive); for `COc1ccc(N2CCN(Cc3cc(=O)oc4ccc5ccccc5c34)CC2)cc1` it is 48.7% (active). Turning to `Cn1nnnc1SCCCNCc1ccc(Cl)cc1`, the activation was 0.973% (inactive). Regarding `Cc1nc(SCC(=O)N2CCN(c3ccccc3)CC2)[nH]c(=O)c1C`, the activation was 16% (inactive). The figure for `O=C1N(Cc2ccccc2)c2ccc(Cl)cc2C1(O)c1c[nH]c2ccccc12` (centres undefined) is 0.529% (inactive); for `CCOc1cc(-c2nnc(SCC(=O)NC3CCCC3)nc2-c2ccc(OC)c(OCC)c2)ccc1OC` it is 0.392% (inactive). The figure for `Fc1ccc2[nH]c3c(N4CCN(Cc5ccc6c(c5)OCO6)CC4)ncnc3c2c1` is 35.9% (active). The figure for `Cc1cccc(OCC(O)CN2CCN(CCN3C(=O)c4cccc5cccc(c45)C3=O)CC2)c1C` (centres undefined) is -0.617% (inactive); for `CCOc1ccc(C(=O)N2CCN(CCc3ccccn3)CC2)cc1` it is 0.162% (inactive); for `CCc1ccccc1NC(=O)Cn1c(=O)n(-c2cccc(C)c2)c(=O)c2c1c1cc(OC)ccc1n2C` it is 0.643% (inactive). As to `Oc1ccc(CN2CCN(c3ncccn3)CC2)cc1`, the activation was 84.4% (active).

Turning to `COc1cccc(C(=O)NCc2ccc3c(c2)CCN3C(=O)c2ccncc2)c1`, the activation is -0.0874% (inactive). Turning to `Cc1ccccc1Nc1nc(N)nc(CSc2ccccc2)n1`, the activation is 0.151% (inactive).

On to `Cc1ccccc1C(=O)N(Cc1ccc(N(C)C)cc1)CC1CCCO1` (centres undefined), for which the activation is -0.0491% (inactive). The same measure for `CC(C)c1ccc(OCC(O)CN2CCN(c3ccccn3)CC2)cc1` (centres undefined): 66.2% (active); for `c1ccc(-c2ccc(OCCN3CCOCC3)cc2)cc1`: 0.22% (inactive); for `CCc1ccc(Sc2cc(C(=O)NCCCOC(C)C)c3ccccc3n2)cc1`: 0.0547% (inactive).

Consider `CCn1cc(C(=O)NCc2ccc3c(c2)OCO3)c2cc(OC)c(OC)cc2c1=O`, for which the activation was -0.995% (inactive).

`Cc1cccc(-n2c(=O)c3c(c4cc(C)ccc4n3C)n(CC(=O)Nc3ccccc3Cl)c2=O)c1`: the activation is 0.838% (inactive). The figure for `O=C(OCc1nc2ccccc2[nH]1)C1CCCCC1` is 41.5% (active); for `Cc1n[nH]c(C)c1S(=O)(=O)N1CCCC(C(=O)Nc2ccc(Br)cc2)C1` (centres undefined) it is 0.576% (inactive) and 0.392% (inactive). Turning to `CCCN(CCC)CCNC(=O)Cn1cnc2sc(C)c(S(=O)(=O)N3CCC(C)CC3)c2c1=O`, the activation was 0.0784% (inactive). The same measure for `COc1ccccc1CN1CCC(CNC(=O)c2cnn(-c3ccccc3Cl)c2C2CCN(C(=O)OC(C)(C)C)CC2)CC1`: 3.36% (inactive). The same measure for `Cc1ccc(C(=O)Nc2c(C(=O)NC(C)(C)C)oc3ccccc23)cc1`: 0.0939% (inactive). The same measure for `COc1cccc(NC(=O)C2CCCN(c3ncnc4c3nc3n4CCCCC3)C2)c1` (centres undefined): 60.2% (active); for `CCOc1cc(/C=C(\C#N)c2nc(-c3cccs3)c(NC(C)=O)s2)ccc1O`: 31.5% (active). Take `Cc1ccc(-n2c(=O)c3cccnc3n2CC(=O)NCc2ccc(F)cc2)cc1C`: the activation was 0.0353% (inactive). Regarding `CCOc1cc(-c2cc(-c3ccc(NC(C)=O)cc3)nc(N)c2C#N)ccc1O`, the activation was 0.571% (inactive). The same measure for `COc1cc(OC)cc(C(=O)N[C@H](C(=O)OCC(=O)NC(C)c2ccccc2)C(C)C)c1` (some centres undefined): 32.6% (active); for `CN1c2ccc(Cl)cc2-c2nc(SCC(=O)Nc3cc(F)ccc3F)ncc2S1(=O)=O`: 0.0638% (inactive).

As to `Cc1c(NC(=O)c2cc(=O)c3ccccc3o2)c(=O)n(-c2ccccc2)n1C`, the activation was 0.0233% (inactive). `CCOC(=O)N1CCN(c2c(NCCN3CCN(c4ccccc4F)CC3)c(=O)c2=O)CC1`: the activation is 10.4% (inactive).

As to `COc1ccc(CNC(=O)CSCc2nc(-c3ccccc3F)oc2C)cc1`, the activation is -0.228% (inactive). The figure for `CCOc1cc2[nH]c(=S)n(CCN3CCCCC3C)c(=O)c2cc1OCC` (centres undefined) is 30.2% (active); for `COc1ccc(-n2c(=O)c3sc4ccccc4c3n(CC(=O)Nc3cccc(C)c3)c2=O)cc1` it is 1.94% (inactive). As for `Cn1c(C(=O)NCCCN2CCN(c3cccc(Cl)c3)CC2)cc2c(=O)n(C)c3ccccc3c21`, the activation is 60.1% (active).

`O=C(Nc1ccc(F)cc1F)N1CCCN(CCOc2ccccc2)CC1`: the activation is 41.8% (active). The figure for `O=CN1CCN(C(=O)c2ccc(Br)o2)CC1` is 0.34% (inactive); for `CNCC(O)CN1CCN(c2ccccc2OC)CC1` (centres undefined) it is 0.328% (inactive). The figure for `CCc1ccccc1NC(=O)Cc1ccc(NC(=O)N2CCCCc3ccccc32)cc1` is 0.173% (inactive).

The values are drawn from PubChem BioAssay AID485358 (National Center for Advancing Translational Sciences (NCATS), 2010).
